system: Lefty1; assay: Lefty1 binders on small-molecule microarrays, primary screen, biochemical, small-molecule microarray, 635/667 nm fluorescence (AID 1139); conditions: small-molecule microarray binding, fluorescence 635/667; higher = more signal

Structure (SMILES)	composite z-score
CCCCN1CC=CC23O[C@@H]4C=CCOC(=O)[C@@H]4[C@H]2C(=O)N(CCO)[C@@H]3C1=O (stereo not given in full)	-1.45
C=CC[C@@]12N=C(c3ccc(OCCCO)cc3)O[C@@H]1c1ccccc1N(Cc1ccccc1)C2=O	1.55
COCCOC(=O)N1C(=O)[C@@]2(c3cc(C#CCC(C(=O)OC)C(=O)OC)ccc31)[C@H](C(N)=O)[C@H]1C(=O)O[C@H](c3ccccc3)[C@H](c3ccccc3)N1[C@@H]2c1ccc(OCCO)cc1	0.596
CCOC(=O)C1=C(C(=O)OCC)N(S(=O)(=O)CC[Si](C)(C)C)[C@H](c2ccccc2)CC1	0.566
COC(=O)C1=CC(CCCO)=CC(c2ccc(CN3CCCC3)cc2)N(Cc2sc3ccccc3c2Cl)C=C1C(=O)OC (stereo not given)	0.377
C=CCNC(=O)[C@@H]1[C@H]2C(=O)O[C@H](c3ccccc3)[C@H](c3ccccc3)N2[C@H](c2ccc(O)cc2)[C@@]12C(=O)Nc1ccc(C#CC3(O)CCCCCC3)cc12	0.304
NC(=O)NCC#Cc1ccc2c(c1)[C@]1(C(=O)N2)[C@H](C(=O)Nc2nc3ccccc3s2)[C@H]2C(=O)O[C@H](c3ccccc3)[C@H](c3ccccc3)N2[C@@H]1c1ccc(OCCO)cc1	-0.276
COCCOC(=O)N1C(=O)[C@@]2(c3cc(C#CC4(O)CCCCCC4)ccc31)[C@H](c1ccccc1OCCO)N1[C@H](c3ccccc3)[C@H](c3ccccc3)OC(=O)[C@H]1[C@@H]2C(=O)N1CCCCCCC1	1.37
COCCOC(=O)N1C(=O)[C@@]2(c3cc(C#CCCO)ccc31)[C@H](C(=O)N1CCc3cc(OC)c(OC)cc3C1)[C@H]1C(=O)O[C@H](c3ccccc3)[C@H](c3ccccc3)N1[C@@H]2c1ccccc1OCCO	1.3
[N-]=[N+]=NCc1ccccc1[C@H]1OC(c2ccc(OCCCO)cc2)=N[C@@]1(Cc1ccccc1)C(=O)N1CCOCC1	-0.155
C=CCOC(=O)[C@H]1[C@@H]2C(=O)O[C@@H](c3ccccc3)[C@@H](c3ccccc3)N2[C@@H](c2ccc(OCCOC(=O)[C@@H]3C[C@@H]4C(=O)N[C@@H](CC(C)C)C(=O)N4[C@@H]3c3ccc(O)cc3)cc2)[C@]12C(=O)Nc1ccc(I)cc12	0.677
COCCOC(=O)N1C(=O)[C@@]2(c3cc(C#CCC(C(=O)OC)C(=O)OC)ccc31)[C@H](C(=O)N1CCc3cc(OC)c(OC)cc3C1)[C@H]1C(=O)O[C@H](c3ccccc3)[C@H](c3ccccc3)N1[C@@H]2c1ccc(O)cc1	1.11
O=C1c2ccccc2[C@@]2(Cc3ccccc3N(Cc3ccccc3)C2=O)[C@H](c2ccc(CO)cc2)N1Cc1ccccc1	-1.09
CN(C)CCCC[C@@H]1NC(=O)[C@@H]2C[C@H](C(=O)NCCCCCCNC(=O)CS)[C@H](c3cccc(OCCO)c3)N2C1=O	0.273
CCCC[C@H]1OB(O)C[C@H]2C1=C(COC)C[C@H]1C(=O)C=CC(=O)[C@H]12	0.96
C=C(/C(=C/C[C@@H](OC(C)=O)c1ccccc1OCCO)c1cc(C(=O)OC)ccc1OC)C(C)C	0.282
C=C(CCCC)/C(=C/C[C@H](OC(C)=O)c1cccc(OCCO)c1)c1cc(C(=O)OC)ccc1OC	0.283
CN(C)CCCC[C@@H]1NC(=O)[C@@H]2C[C@H](C(=O)NCc3ccc(F)cc3)[C@H](c3ccc(O)cc3)N2C1=O	0.748

Structure (SMILES)	composite z-score
C=CCNC(=O)[C@@H]1[C@H]2C(=O)O[C@H](c3ccccc3)[C@H](c3ccccc3)N2[C@H](c2ccccc2OCCO)[C@@]12C(=O)N(C(=O)OCCOC)c1ccc(C#CCCO)cc12	0.711
C=CCC(OC(C)=O)[C@@H]1[C@@H](N(Cc2cc3ccccc3o2)C(=O)c2ccc(-c3ccccc3)cc2)c2cc(OCCCO)ccc2N1C(=O)c1ccc2ccccc2n1 (stereo not given in full)	-0.194
COc1ccc(C#Cc2ccc3c(c2)[C@]2(C(=O)N3)[C@H](C(=O)Nc3nc4ccccc4s3)[C@H]3C(=O)O[C@H](c4ccccc4)[C@H](c4ccccc4)N3[C@@H]2c2ccc(OCCO)cc2)cc1	0.949
C=CCC(OC(C)=O)[C@@H]1[C@@H](N(Cc2cc3ccccc3o2)C(=O)Cc2ccc(OC)cc2)c2cc(OCCCO)ccc2N1C(=O)Cc1ccc(OC)cc1 (stereo not given in full)	-0.0035
COCCOC(=O)N1C(=O)[C@@]2(c3cc(C#CC4(O)CCCCCC4)ccc31)[C@H](C(=O)NC[C@H](O)c1ccccc1)[C@H]1C(=O)O[C@H](c3ccccc3)[C@H](c3ccccc3)N1[C@@H]2c1ccc(O)cc1	0.439
Cc1c(NC(=O)/C(C#N)=C/c2ccc(Cl)cc2)c(=O)n(-c2ccccc2)n1C	0.466
CCCC=C(CCC)[C@@H](NS(=O)(=O)c1ccc(Cl)cc1)c1ccccc1	-1.17
CN(C)CCCNC(=O)[C@@]1(Cc2ccccc2I)c2ccccc2C(=O)N(Cc2ccccc2)[C@H]1c1ccc(CO)cc1	0.239
CCOC(=O)C[C@H]1[C@H](OC(=O)c2ccc(-c3ccccc3)cc2)[C@@H](NC(=O)c2ccc3ccccc3c2)c2cc(OCCCO)ccc2N1C(=O)c1ccccc1	0.669
C=C(CCCC)C(=O)CC[C@H](OC(=O)c1cccnc1)c1ccc(CO)o1	1.65
COc1ccc(C#Cc2ccc3c(c2)[C@]2(C(=O)N3)[C@H](c3ccc(OCCO)cc3)N3[C@H](c4ccccc4)[C@H](c4ccccc4)OC(=O)[C@H]3[C@@H]2C(=O)O)cc1	1.63
COC(=O)[C@@]1(Cc2ccc(F)cc2)[C@H]2c3cc(C(=O)N(C)C)n(CCN4CCOCC4)c3C[C@H]2CN1C(=O)c1ccccc1	-0.0199
CCCC[C@@H]1C[C@H]1[C@@H](NC(=O)c1ccc(C(F)(F)F)cc1)c1ccc(C(=O)OC)cc1	0.944
COC(=O)[C@@]1(Cc2ccccc2)[C@@H]2[C@@H](CC(=O)[C@H]2CC(=O)C(=O)N(C)C)CN1C(=O)c1ccccc1	-0.575
COC(=O)[C@@]1(Cc2ccc(OC)cc2)[C@H]2c3cc(C(=O)N4CCCC4)n(CCc4ccc(OC)c(Br)c4)c3C[C@H]2CN1C(=O)c1ccccc1	-1.13
O=C1NC(=O)C2C1C=CC(C(O)c1cccc(O)c1)N2Nc1ccc(Cl)cc1Cl (stereo not given)	-0.317
C=C(COC)C(=O)CC[C@@H](OC(C)=O)c1ccc(OCCO)cc1	0.843
